The values that follow come from publication PMC4552634, “A New Set of Chemical Starting Points with Plasmodium falciparum Transmission-Blocking Potential for Antimalarial Drug Discovery” (PLoS ONE, 2015).

In all, about 13,000 compounds went through this assay and about 3,200 (25%) showed an effect of 50% or more. The list shows a part of the results.

For the experiment, the system named is P. falciparum stage V gametocytes. More on the design: BacTiter-Glo ATP luminescence viability of purified stage V gametocytes in 384-well plates, per cent inhibition versus DMSO. As to conditions: 48 h, 5 µM; inhibitor.
Take `Cc1[nH]c(C)c(-c2ccc(OCCSc3ccncc3)cc2)c(=O)c1Br` [TCMDC-135220]: the “% Inhibition” value came to 64.24%.

Regarding `CC(=O)Oc1cc(C)ccc1C1CCN(CCCCNC(=O)c2ccc(NC(=O)c3ccc(Cl)cc3)cc2)CC1` [TCMDC-138630], the “% Inhibition” value is reported as -17.17%.

Turning to `CCCCc1ccc(-c2nc(NC(=O)Nc3nc(-c4ccccc4)[nH]c3C(=O)OCC)c(C(=O)OCC)[nH]2)cc1` [TCMDC-138897], the “% Inhibition” value was determined as -17.92%.

As for `COc1cccc(Nc2c(C(N)=O)cnc3ccc(-c4ccccc4)cc23)c1` [TCMDC-135227], the “% Inhibition” value was 39.19%.

`CN1CCC(NCc2cccc(-c3ccc(S(=O)(=O)NCc4ccccc4)c(F)c3)c2)CC1` [TCMDC-132219]: the “% Inhibition” value turned out to be 107.3%.

For `O=C(/C=C/c1ccc(Cl)c(Cl)c1)NCCCCN1CCCN(C(=O)Nc2ccc(F)c(Cl)c2)CC1` [TCMDC-135931], the “% Inhibition” value is -30.88%.

Turning to `O=C(Nc1cc(C(F)(F)F)cc(C(F)(F)F)c1)NC(CCCN1CCC2(CC1)OCc1ccccc12)c1ccc(Cl)c(Cl)c1` (stereo not drawn) [TCMDC-141899], the “% Inhibition” value is -60.02%.

With `CCCCCCCN(Cc1ccc(OC(C)(C)C(=O)OCC)cc1)C(=O)Nc1ccc(Cl)cc1OCC` [TCMDC-131919], the “% Inhibition” value was determined as 74.71%.

Take `CCc1c[nH]c2c(N3CCCCC3=O)cc(C(=O)N[C@@H](Cc3ccccc3)[C@H](O)CNCc3cccc(OC)c3)cc12` [TCMDC-134156]: the “% Inhibition” value is 3.442%.

On to `CCCN(CC1CC1)c1ncc(-c2ccccc2CNCc2ccccc2O)cn1` [TCMDC-132574], for which the “% Inhibition” value amounted to -10.65%.

In the case of `CCCC(C)Nc1nc(C)cc(NCCC(=O)Nc2ccc(OC)cc2)n1` (stereo not drawn) [TCMDC-134762], the “% Inhibition” value worked out at 20.26%.

Turning to `Cc1cc(NCCc2ccc(O)cc2)nc(NCC(c2ccccc2)c2ccccc2)n1` [TCMDC-138305], the “% Inhibition” value is given as 99.17%.

With `CS(=O)(=O)CCNCc1nc(-c2ccc3c(=O)[nH]cnc3c2)cs1` [TCMDC-138539], the “% Inhibition” value stood at 107%.

For the compound `c1cc(-c2ccc(CN3CCCC3)cc2)cc(-c2nc3ccccc3[nH]2)c1` [TCMDC-133794], the “% Inhibition” value is 34.22%.

For the compound `COc1ccc(C2=CCN(c3ccc(Cl)c(Cl)c3)C2=O)cc1OCCN1CCCCC1` [TCMDC-138795], the “% Inhibition” value is given as 24.05%.

`Nc1nc(N)c(-c2ccccc2)c(=O)[nH]1` [TCMDC-137349]: the “% Inhibition” value is given as 4.514%.

For the compound `C[C@H](NC(=O)c1c(OC2CN(C(c3ccccc3)c3ccccc3)C2)c(-c2ccccc2)nc2ccccc12)C1CCCCC1` [TCMDC-135543], the “% Inhibition” value was -26.28%.

Consider `FC(F)(F)c1ccc2[nH]c(-c3ccc(-c4ccc(CNCc5cnn(-c6ccccc6)n5)cc4)s3)nc2c1.O=C(O)C(F)(F)F` [TCMDC-132975], for which the “% Inhibition” value is -22.66%.

For `Cc1ccc(C(C)C)c(Oc2ccc3nc(N)nc(N)c3c2)c1` [TCMDC-135559], the “% Inhibition” value was -10.97%.

Consider `COc1ccc2nc3cc(Cl)ccc3c(NCCN(C)C)c2c1` [TCMDC-139093], for which the “% Inhibition” value is 54.53%.

For the compound `Cc1onc(-c2c(Cl)cccc2Cl)c1C(=O)N1CCc2cc3nccc(N4CCN5CCC[C@H]5C4)c3cc21` [TCMDC-140048], the “% Inhibition” value was found to be 3.329%.

For the compound `CCCN(Cc1nnc(-c2ccco2)o1)C(=O)C1CCN(c2ncc(C(F)(F)F)cc2Cl)CC1` [TCMDC-125335], the “% Inhibition” value is listed as -10.32%.

Take `CC[C@H](C)CNC(=O)c1cncc(-c2ccc(CNCC3CNCCCO3)cc2)c1` (stereo partly drawn) [TCMDC-134269]: the “% Inhibition” value was determined as 2.096%.

For the compound `O=C(NC1CCCCC1)N(Cc1ccc(-c2ccc(CNCc3ccc4c(c3)OCO4)cc2)cc1)C1CCN(Cc2ccccc2)CC1` [TCMDC-140641], the “% Inhibition” value came to 57.56%.

Take `CN(CCCNc1ccc(C(=O)Nc2ccc(C(F)(F)F)cc2)cc1[N+](=O)[O-])Cc1ccccc1` [TCMDC-125682]: the “% Inhibition” value is -31.17%.

`CCNc1cc(C(=O)N[C@@H](Cc2ccccc2)[C@H](O)CNC(C)C)cc(N2CC(c3ccccc3)CCS2(=O)=O)c1` (stereo partly drawn) [TCMDC-134660]: the “% Inhibition” value was 43.25%.

Turning to `CNC(=O)C(NC(=O)c1ccccc1C(=O)OC)c1ccccc1` (stereo not drawn) [TCMDC-137226], the “% Inhibition” value is on record as 6.158%.

Turning to `COCc1nc(-c2ccccc2)nc(N2CCN(C(=O)NC(C)C)CC2)c1Cc1ccccc1F` [TCMDC-124782], the “% Inhibition” value was found to be 9.126%.

As for `CCN(CC)CCNC(=O)/C(=C/C=C/c1cc2cc(Cl)c(Cl)cc2[nH]1)OC` [TCMDC-139013], the “% Inhibition” value is reported as -18.02%.

As for `CCOc1ccc2nc(C)cc(NN=Cc3cccc(F)c3)c2c1` [TCMDC-142093], the “% Inhibition” value is given as 73.55%.

Regarding `CC(C)N1CCN(C(=O)c2ccc(CNCCCN3CCN(c4cccc(Cl)c4Cl)CC3)o2)CC1` [TCMDC-136521], the “% Inhibition” value was found to be -13.79%.

On to `COc1cc(-c2cc3cc(Cl)c(Cl)cc3[nH]2)ccc1C(=O)NC1CCN(Cc2ccccc2)CC1` [TCMDC-141288], for which the “% Inhibition” value amounted to -32.17%.

Turning to `O=C(Nc1cccc(F)c1)N[C@H]1CCN(CCCCCNC(=O)C2CC2c2ccc(Cl)c(Cl)c2)C1` (stereo partly drawn) [TCMDC-136261], the “% Inhibition” value is listed as -0.7596%.

As for `Cc1cccc2nc(-c3ccc(-c4ccc(NC(=O)C(C)CN5CCN(C)CC5)cc4)s3)[nH]c12` (stereo not drawn) [TCMDC-137154], the “% Inhibition” value was -22.77%.

In the case of `NC(=O)c1cccc(C(=O)Nc2ccc(-c3cccc(-c4nc5ccc(C(F)(F)F)cc5[nH]4)c3)cc2)c1` [TCMDC-132200], the “% Inhibition” value was -70.46%.

In the case of `CC(C)(C)c1ccc(CN2CCC(NC(=O)c3ccc(-c4ccccc4Cl)s3)CC2)cc1` [TCMDC-134351], the “% Inhibition” value is on record as 7.857%.

`Cc1[nH]c(C)c(-c2ccc(Oc3ccc(F)cc3)cc2)c(=O)c1Cl` [TCMDC-134728]: the “% Inhibition” value was 77.31%.

`Nc1c2c(nc3ccc(NC(=O)CCCCCc4ccccc4)cc13)CCCC2` [TCMDC-139060]: the “% Inhibition” value is listed as -0.3465%.

On to `Cc1cccc2[nH]c(-c3cccc(-c4ccc(NC(=O)Nc5ccc(F)c(F)c5F)cc4)c3)nc12` [TCMDC-133225], for which the “% Inhibition” value stood at -8.037%.

Regarding `COc1cc(-c2nc3c4ccccc4c4ccccc4c3[nH]2)cc(OC)c1OC` [TCMDC-123980], the “% Inhibition” value stood at 2.227%.

On to `CN1CCN(Cc2cccc(-c3ccc4c(Nc5ccc(Oc6ccccc6)cc5)ccnc4c3)c2)CC1` [TCMDC-138476], for which the “% Inhibition” value came out at 95.08%.

As to `CC12CCC(=O)N1C(C(=O)Nc1cccc(C(=O)Nc3cccc(C(F)(F)F)c3)c1)CS2` (stereo not drawn) [TCMDC-125019], the “% Inhibition” value was 77%.

As to `Cc1cccc2[nH]c(-c3cccc(-c4cccc(NC(=O)Cc5cnc[nH]5)c4)c3)nc12` [TCMDC-136950], the “% Inhibition” value was -8.646%.

Consider `CN(C)c1ccc(NC(=O)Nc2ccnc3ccccc23)cc1Br` [TCMDC-139316], for which the “% Inhibition” value was -21.1%.

Take `O=S(=O)(ON=C1CCc2ccccc21)c1ccc(Cl)cc1` [TCMDC-125427]: the “% Inhibition” value is given as 20.26%.

As for `Fc1cccc2sc(Nc3nc(-c4ccccn4)cs3)nc12` [TCMDC-125542], the “% Inhibition” value amounted to 81.67%.

In the case of `COc1cc(-c2nc(-c3ccc4c(c3)CCC4=NO)c(-c3ccncc3)[nH]2)ccc1OCCN1CCN(C)CC1` [TCMDC-141256], the “% Inhibition” value came out at -11.77%.

Turning to `CC(C)n1ncc2c(C(=O)Nc3ccc(C#N)c(Cl)c3)cc(C3CC3)nc21` [TCMDC-125244], the “% Inhibition” value was -17.87%.

As to `COc1ccccc1-n1ccnc1SCC(=O)Nc1cc(C(F)(F)F)ccc1Cl` [TCMDC-123823], the “% Inhibition” value came to -21.34%.

Take `CCN(C1CCCCC1)S(=O)(=O)c1ccc(OC)c(N2CCN(C(=O)C(Cl)(Cl)Cl)CC2)c1` [TCMDC-139319]: the “% Inhibition” value was found to be 82.34%.

Take `O=C(NCCc1cccc(Cl)c1Cl)c1cnc(N2CCN(c3ccncc3)CC2)c(Cl)c1` [TCMDC-134597]: the “% Inhibition” value was -18.32%.

As for `O=C(Nc1nc(-c2ccccn2)cc2ccccc12)c1cccc(Cl)c1` [TCMDC-123886], the “% Inhibition” value was determined as 116.1%.

With `C[C@@H](CC1CCCCC1)OC(=O)N[C@H]1CCN(C#N)C1` [TCMDC-138496], the “% Inhibition” value is given as 45.07%.

In the case of `Nc1ccc2[nH]cc(C3CCN(CCC4CCN(C(=O)/C=C/c5ccc(Cl)c(Cl)c5)CC4)CC3)c2n1` [TCMDC-140062], the “% Inhibition” value was 107.7%.

Regarding `COc1cccc(C(=O)Nc2nonc2-c2ccc(OC)c(OC)c2)c1` [TCMDC-125403], the “% Inhibition” value is given as 43.85%.

`CCCCCCn1c2c(c(=N)c3c1CCC3)CCC2` [TCMDC-125620]: the “% Inhibition” value is listed as 20.05%.

For `O=c1cc(NCCCNC(c2ccccc2)c2ccc(Cl)c(Cl)c2)[nH]c2ccccc12` (stereo not drawn) [TCMDC-139318], the “% Inhibition” value worked out at 54.86%.

`N#Cc1ccc(CN2CCC(Oc3ccc(NC(=O)c4ccccc4)cc3Cl)CC2)cc1` [TCMDC-133958]: the “% Inhibition” value was 11.07%.

Consider `CC(Cc1ccc(C2=CCNCC2)cc1)NCC(O)c1cccc(C(F)(F)F)c1` (stereo not drawn) [TCMDC-131537], for which the “% Inhibition” value came to 95.16%.

On to `CN1CCN(Cc2cccc(-c3ccc4c(Nc5cc(O)c(Cl)cc5F)ccnc4c3)c2)CC1` [TCMDC-138430], for which the “% Inhibition” value is recorded as 33.23%.

On to `O=C(NC1CCN(CCC[C@]2(c3ccc(Cl)c(Cl)c3)CCCN(C(=O)c3ccccc3)C2)CC1)c1ccc(Cl)cc1` [TCMDC-141713], for which the “% Inhibition” value was found to be -34.58%.

Take `Cc1ccc(C)c(S(=O)(=O)Nc2ccc(Br)cc2C(=O)Nc2cccc(C(F)(F)F)c2)c1` [TCMDC-141482]: the “% Inhibition” value is reported as 10.24%.

In the case of `Cc1cccc2nc(-c3ccc(-c4cccc(CNCc5ccc(CN)cc5)c4)s3)[nH]c12.O=C(O)C(F)(F)F` [TCMDC-132812], the “% Inhibition” value was determined as 115.3%.

As to `Cc1noc(C)c1-c1ccc2c(Nc3ccccc3C(C)(C)C)c(C(=O)NC3CCCC3)cnc2c1.Cl` [TCMDC-136365], the “% Inhibition” value is on record as -46.26%.

With `COc1cccc(Cc2c(C)nc3nc(N)nc(N)c3c2C)c1` [TCMDC-137650], the “% Inhibition” value is 36.32%.

For the compound `COc1ccc(CNC(=O)NC2CCN(c3ccnc(Nc4ccc(F)cc4)n3)CC2)cc1` [TCMDC-133631], the “% Inhibition” value is 1.923%.

In general, % Inhibition refers to the relative decrease from the control value, in per cent.
